Consider 40 compounds from PubChem BioAssay (NCI).

Each structure is given as a SMILES string. About 83,000 compounds went through this panel and 20% of them were active in at least one assay; those are over-represented in the sample as a whole.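 Each cell line was grown in a 96-well plate and treated with one concentration of compound for 48 hours. Values below 10 were considered active.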 Active and inactive are the calls of the source.

The test system of this assay is HL-60(TB) leukemia. Kind of assay: NCI-60 one-dose screen, 48 h (100 = growth as untreated, 0 = no growth, -100 = all killed). The note with it: 10 µM unless noted.
Consider `CN(C)CCCOc1c2ccc(Cl)cc2nc2c1oc1ccc(Cl)cc12`, for which the growth is 18.9% (inactive).
Then `COc1cc(OC)c(C2SCC(=O)N2Nc2ncnc3ccccc23)cc1OC` (stereo not given), with 103% (inactive).
For the compound `Cn1c2nc3ccccc3c-2cc2ccccc21`, the growth is 41.6% (inactive).
Take `CCOC(=O)c1c(NC(=O)c2ccc(F)cc2F)sc2c1CCC(=O)C2`: the growth is 91.9% (inactive).
The result for `Clc1ccc2oc3c(OCCCn4ccnc4)c4ccccc4nc3c2c1` reads 73.1% (inactive); that for `COc1ccccc1NCc1cccn1Cc1ccc(F)cc1`, 104% (inactive); that for `CC[C@]12C=CCN3CC[C@]4(C(=C(C(=O)OC)C1)Nc1cc5c(cc14)[C@@H]1[C@H](O5)[C@@H](O)[C@@]4(CC)CC(C(=O)OC)=C5Nc6cc(OC)ccc6[C@@]56CCN1[C@@H]46)[C@@H]32`, 5.09% (active).
Turning to `CC(C)(C)Nc1nc2c(OCCc3ccccc3)cccn2c1-c1cccc(F)c1`, the growth is -30.2% (active).
On to `COc1cc(/C=C/C(=O)c2cc(OC)c(OC)c(OC)c2)ccc1Oc1nc(NCCO)nc(N2CCOCC2)n1`, for which the growth was -5.23% (active).
With `C=C(C)[C@@H]1CC[C@]2(C(=O)N3CCN(C)CC3)CC[C@]3(C)[C@H](CC[C@@H]4[C@@]5(C)CC[C@H](OP(=O)(OCC)OCC)C(C)(C)[C@@H]5CC[C@]43C)[C@@H]12`, the growth is 42.2% (inactive).
Take `CCN1CCN(Cc2cn(-c3ccc(S(N)(=O)=O)cc3)nn2)CC1`: the growth was 110% (inactive).
As to `NCCN1CCN(c2nc(-c3ccccc3)nc3nc(-c4ccccc4)oc23)CC1`, the growth was -5.94% (active).
`COc1cc(/C=C2\C(=O)Nc3cc(Cl)ccc32)ccc1OCc1ccc(F)cc1`: the growth was 120% (inactive).
For the compound `C=CCn1c(SCC(=O)Nc2ccc(C(=O)/C=C/c3cc(OC)c(OC)c(OC)c3)cc2)nnc1-c1c[nH]c2ccccc12`, the growth was -15.1% (active).
Then `N#Cc1c(-c2ccc(Cl)cc2)nc(SCc2ccccc2)nc1N1CCNCC1`, with 1.3% (active); and `NS(=O)(=O)Oc1ccc2nc(Nc3ccc(F)c(F)c3)ccc2c1`, with 71.3% (inactive).
As to `CN(C)C(=O)c1ccccc1-n1cnc2ccccc2c1=O`, the growth is 99.1% (inactive).
In the case of `O=C(N/N=C/c1ccco1)c1[nH]c2ccc(Br)cc2c1-c1ccccc1`, the growth is -28.4% (active).
For the compound `NC(=O)c1c(NC(=O)c2ccc(F)cc2F)sc2c1CCC(=O)C2`, the growth is 34.1% (inactive).
For `O=C(CSc1nc2ccccc2c(=O)n1-c1ccccc1)N/N=C/c1ccc(Oc2ccc(Br)cc2)cc1`, the growth is 105% (inactive).
On to `C=CCn1c(SCC(=O)Nc2ccc(C(=O)/C=C/c3ccc(Br)cc3)cc2)nnc1-c1c[nH]c2ccccc12`, for which the growth was 84.3% (inactive).
Consider `CCOc1ccc2nc(NC(=O)Nc3ccccc3C)sc2c1`, for which the growth is 15.3% (inactive).
The result for `COc1ccc2c(c1)c(CC(=O)[Se]CC#N)c(C)n2C(=O)c1ccc(Cl)cc1` reads -14% (active); that for `N/C(=N\OC(=O)CSc1nc2ccccc2s1)c1ccc2ccccc2c1`, 105% (inactive).
For the compound `COc1c([C@@H](CC(C)C)OC(C)=O)ccc2c1C(=O)OCc1cc(C)cc(O)c1O2`, the growth was 63.7% (inactive).
With `CCOC(=O)c1c(NC(=O)c2ccc(C(C)(C)C)cc2)sc2cc(OCCN3CCCCC3)ccc12`, the growth is 27.1% (inactive).
In the case of `CC1CCN(CC(=O)Nn2c(COc3ccccc3)nc3ccccc3c2=O)CC1`, the growth was 80.3% (inactive).
Take `ClC(Cl)c1nc(-c2ccco2)n2nc(-c3ccccc3)cc2n1`: the growth was -24.4% (active).
Then `Cc1ccc(NC2=C(Cl)C(=O)c3nc(C)ccc3C2=O)c(C)c1`, with -14.8% (active); and `CN(C)CCNc1ccc2ncc(C#Cc3cncc(C(=O)Nc4ccc(CN5CCN(C)CC5)c(C(F)(F)F)c4)c3)n2n1`, with -32.1% (active); and `Cc1ncn(-c2ccc(/C=N/Nc3ccnc4cc(Cl)ccc34)cc2)c1C`, with -40.4% (active).
The result for `COc1ccc(/C=N/NC(=O)c2c(N)nn(C)c2Nc2ccccc2)cc1Oc1ccccc1` reads 100% (inactive); that for `CCOC(=O)c1c(NCC(=O)Nc2ccc(Br)cc2)sc2c1CCCC2`, 28.9% (inactive).
On to `COc1cc(OC)cc(-c2cc(-c3c[nH]c4ccccc34)nc(-c3c[nH]c4ccccc34)c2C#N)c1`, for which the growth is 102% (inactive).
As for `Cc1ccc2c(n1)C(=O)C(Cl)=C(Nc1ccc(C)c(C)c1)C2=O`, the growth is 58.4% (inactive).
Then `[Cl][Ru].c1ccc(-c2cc(-c3ccccn3)nc(-c3ccccn3)c2)cc1.c1ccc(-c2ccnc3c2ccc2c(-c4ccccc4)ccnc23)cc1`, with -29.2% (active); and `CC1OC(O[C@@H]2[C@H](O)C(CO)OC(O[C@H]3COC(O[C@H]4CC[C@]5(C)[C@H]6CC[C@]78OC[C@@]9(CC[C@](C)(C=O)C[C@H]97)C(=O)C[C@@]8(C)[C@]6(C)CC[C@H]5C4(C)C)[C@@H](O)[C@@H]3O)[C@H]2OC2OC[C@@H](O)[C@@H](O)[C@@H]2O)[C@@H](O)[C@@H](O)[C@H]1O` (stereo not given in full), with 101% (inactive).
`Cc1ccc(-c2cc(-c3ccc(N(C)C)cc3)n3c(n2)nc2ccccc23)cc1`: the growth is 67.1% (inactive).
As to `Cc1occc1-c1nc2s/c(=C/c3ccc(-c4cc(C(F)(F)F)ccc4Cl)o3)c(=O)n2n1`, the growth was 106% (inactive).
Consider `COc1ccc(-c2cc(-c3ccc(N4CCOCC4)cc3)n3c(n2)nc2ccccc23)cc1OC`, for which the growth was 71% (inactive).
